Sampled rows, rich in hits. Any-hit rate of the full collection: about 0.28%.
PI4K2A block – inhibitors of human PI4K2A. purified PI4K2A, ADP-Glo luminescence, 1 h; active compounds read low. hit rate 0.13% among 420,000. Q9BTU6. AID 1346378. activity change, negative = inhibition, % at 76.9 µM; in the data active = activity change below about -50%; inconclusive = mostly about -30% to -49%
Target sequence (Q9BTU6 whole entry, looked up): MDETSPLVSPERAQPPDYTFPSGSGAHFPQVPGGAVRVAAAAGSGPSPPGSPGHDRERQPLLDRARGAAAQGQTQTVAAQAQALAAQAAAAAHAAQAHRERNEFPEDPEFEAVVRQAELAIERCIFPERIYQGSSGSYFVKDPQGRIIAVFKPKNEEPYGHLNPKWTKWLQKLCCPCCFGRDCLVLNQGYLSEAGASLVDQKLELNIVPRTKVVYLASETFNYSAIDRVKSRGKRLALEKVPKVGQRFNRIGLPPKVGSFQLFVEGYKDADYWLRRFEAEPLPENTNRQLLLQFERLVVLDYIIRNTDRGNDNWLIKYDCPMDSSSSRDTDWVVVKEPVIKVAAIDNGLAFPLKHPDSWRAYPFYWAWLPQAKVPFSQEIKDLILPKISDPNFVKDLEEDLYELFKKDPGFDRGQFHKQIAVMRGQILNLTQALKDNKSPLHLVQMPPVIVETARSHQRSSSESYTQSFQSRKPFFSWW
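ADP-Glo luminescence measured ADP generated by PI4K2A enzyme (4 ug/mL before mixing) with 1.2 mM PI substrate (pre-mix) and 300 microM ATP (pre-mix). Tris pH7.5 buffer with MgCl2, Triton X-100; 1 h reaction at ambient temperature.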
Tb PGK inh – inhibitors of T. brucei phosphoglycerate kinase; PGK/GAPDH coupled, Kinase-Glo luminescence, 60 min; Potency, µM (doses to about 57.5 µM), actives largely listed as inhibitors; hit rate 0.043% among 380,000; note: nearly all actives have a fitted effect of over 60% in size
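Luminescent ATP detection (Kinase-Glo Plus) follows a 60-minute room-temperature incubation, with wells lacking PGK as controls. Buffer: 100 mM TEA (pH 7.6), 5 mM MgCl2, 0.01% Tween-20. Coupling enzyme GAPDH (100 nM final) supplies unstable 1,3-BPG in-well.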
Pin1 inh – human Pin1 inhibition; Q13526; Pin1 FP peptide displacement, HiFluor488, 10 min; Potency, µM (top dose mostly 115 µM), usual class: inhibitors; hit rate 0.009% among 390,000; AID 504891; active = well fitted inhibition curve with a large enough effect in the polarisation, with a control signal flat, not every such curve was filed as active; inconclusive = small, poorly fitted or top-dose-only effect, or effect the other way, or a change in a side signal; inactive = no such curve, though single readings can be large or run the other way; the % refers to the polarisation
Target sequence (Q13526 whole entry, looked up): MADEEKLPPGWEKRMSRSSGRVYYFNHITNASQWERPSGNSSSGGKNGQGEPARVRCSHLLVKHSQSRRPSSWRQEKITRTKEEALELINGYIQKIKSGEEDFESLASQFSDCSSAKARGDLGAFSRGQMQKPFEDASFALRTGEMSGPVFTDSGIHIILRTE
USP2a block – inhibitors of human ubiquitin-specific protease USP2a; O75604; USP2 core, Ub-CHOP2 coupled fluorogenic reporter, 485/531; Potency, µM (highest dose often 38.3 µM), most hits filed as inhibitors; hit rate 0.01% among 330,000
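Deubiquitinase activity read as fluorescence (485/531 nm) after Ub-CHOP2 cleavage activates the enterokinase reporter on its substrate; USP2 core 10nM, Ub-CHOP2 and substrate 25nM each, 30min compound preincubation then 60min RT; data normalized to NEM, curves fitted.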
Tb PFK inh-1 – T. brucei PFK enzyme inhibition; O15648; T. brucei PFK, ADP-Glo luminescence; Potency, µM (series often up to 57.5 µM), actives largely listed as inhibitors; hit rate 0.17% among 330,000; note: nearly all actives have a fitted effect of over 60% in size
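ADP-Glo luminescence quantified ADP after 45 min at room temperature, with 1.25 nM T. brucei PFK, 0.1 mM ATP and 0.5 mM fructose-6-phosphate in pH 8.0 TEA buffer. qHTS titrations up to 57 µM; curves classified by quality.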
TbPFK ATP – Tb phosphofructokinase inhibition, orthogonal luminescence | hit rate 47% among 1,100 | Tb PFK enzyme, ATP depletion, Kinase-Glo Plus luminescence | Potency, µM (top dose mostly 57.5 µM) | AID 504636 | shares compounds with Tb PFK inh-1; calls by dose curve; note: nearly all actives have a fitted effect of over 60% in size
Tb PFK inh-2 – validation of T. brucei phosphofructokinase inhibitors | shares compounds with Tb PFK inh-1 | hit rate 41% among 1,100 | purified T. brucei PFK, ADP-Glo luminescence, 45 min | Potency, µM (highest dose often 57.5 µM), most hits filed as inhibitors; note: nearly all actives have a fitted effect of over 60% in size
A number is an active result; . = inactive; ? = inconclusive; / = not tested or not shown. Unless noted, calls come from the whole dose curve; as a rule, active = well fitted curve in the direction sought with a large enough effect; inconclusive = small, poorly fitted or top-dose-only effect, or another doubt; inactive = no such curve, though single readings can be large; an effect the other way counts as inactive or inconclusive.

SMILES	PI4K2A block	Tb PGK inh	Pin1 inh	USP2a block	Tb PFK inh-1	TbPFK ATP	Tb PFK inh-2
Cc1cccc(NCc2ccc([N+](=O)[O-])s2)c1	.	.	.	.	?	21µM	?
CSS(=O)(=O)c1cccc2cccnc12	.	.	.	.	17µM	21µM	30µM
CCCCCc1nnc(NC(=O)Cc2cccs2)s1	.	?	.	.	?	?	?
Cc1cc(SCC(=O)NC(=O)NCc2ccco2)nc2c(C)cccc12	.	.	.	.	?	?	?
CN(C)c1ccc(N=Nc2ccc(C(=O)O)cc2)cc1	.	.	?	.	?	/	/
O=S1(=O)N=C(Sc2ccc3c(c2)OCCO3)c2ccccc21	/	/	.	/	/	/	/
CC(C)(C)CC(=O)Nc1cc(S(=O)(=O)N2CCOCC2)ccc1N1CCCC1	.	.	.	.	?	.	?
CC(=O)NC1=NC(=O)/C(=C/c2cc(C)n(-c3cccc(C(=O)O)c3)c2C)S1	.	?	?	.	?	?	?
O=C(NNc1ccccc1[N+](=O)[O-])Nc1ccc(Cl)c(Cl)c1	.	.	.	.	12µM	?	.
COc1cc(/C=C/C(=O)O[C@H]2CC[C@]34C[C@]35CC[C@]3(C)[C@@H]([C@H](C)CCC=C(C)C)CC[C@@]3(C)[C@@H]5CC[C@H]4C2(C)C)ccc1O	.	/	/	/	/	/	/
COC(=O)NCc1ccc(Cl)c(Cl)c1	.	.	.	.	21µM	11µM	30µM
COc1ccc(C(=O)N(Cc2ccccc2)Cc2ccccc2)c(O)c1	/	/	.	/	/	/	/
CC1=NOC(=O)/C1=C/c1ccc(N(C)C)cc1	.	.	?	.	15µM	?	13µM
COc1cccc(C2c3c(ncn(-c4ccccn4)c3=N)Oc3ccc4ccccc4c32)c1 (stereo unspecified)	/	/	.	/	/	/	/
O=C(COc1ccccc1[N+](=O)[O-])N/N=C/c1ccccn1	.	.	.	.	.	/	/
COc1cc(CNc2ccccc2Oc2cc(=O)n(C)c(=O)n2C)cc(OC)c1OC	.	.	.	.	.	/	/
COc1ccc(/C=C/C(=O)Nc2ccccc2C(=O)O)cc1	.	.	.	.	?	.	?
NS(=O)(=O)c1ccc(NC(=S)NCc2cccc(Cl)c2)cc1	.	.	.	.	?	1.5µM	2.4µM
CC(C(Sc1ccccc1N)c1ccccc1)[N+](=O)[O-] (stereo unspecified)	.	.	.	.	24µM	?	?
CC(C)(C)c1cc(C=O)cc(C(C)(C)C)c1O	.	/	/	/	/	/	/
Cc1cc2c(N)cccc2nn1	.	.	?	.	7.57µM	.	.
N=c1ccn(Cc2ccc(Cl)cc2)cc1	.	.	.	.	11µM	?	?
N#Cc1ccc2ccn(CC(=O)NC3CCCCCC3)c2c1	.	.	.	.	.	/	/
CCN(CC)c1ccc(/C=C2\C(=O)N(c3nnc(C)c(=O)[nH]3)N=C2C)cc1	.	.	.	.	?	?	13µM
COc1ccc(CNc2cccc3[nH]c(C(F)(F)F)nc23)cc1	.	.	.	.	.	/	/
SMILES	PI4K2A block	Tb PGK inh	Pin1 inh	USP2a block	Tb PFK inh-1	TbPFK ATP	Tb PFK inh-2
COC(=O)C1CCN(C(=O)COC(=O)c2cc(-c3ccccc3)nc3ccc(OC)cc23)CC1	.	.	.	.	?	?	?
O=C(N1CCOCC1)N1CCN(c2ccccc2)CC1	.	.	.	.	.	/	/
N=c1ccn(Cc2ccc(Cl)cc2Cl)cc1	.	.	.	.	.	/	/
COCCn1c(SCc2nc3sc(C(=O)OC)c(C)c3c(=O)[nH]2)nc2ccccc21	.	.	?	.	.	/	/
Nc1nc(=S)c2[nH]c(=S)[nH]c2[nH]1	.	.	.	/	/	/	/
COC(=O)\C(C(C)=O)=C(/C=C/C=C/C=C/N(C)C)N(C)C	.	?	?	.	?	?	?
CCCc1ccc(OCC(=O)N2CCN(C(=O)COc3ccc(CCC)cc3OC)CC2)c(OC)c1	.	/	/	/	/	/	/
O=C(NCc1cccc(Cl)c1)c1ccc2c(c1)OCCO2	.	.	.	.	24µM	13µM	19µM
Cc1ccc(N(C(=O)c2cccc(C)c2)S(=O)(=O)c2ccc(Cl)cc2)cc1	.	.	.	/	/	/	/
Cc1ccc(NCc2ccc(O)c3ncccc23)cc1	.	.	.	.	?	.	.
COc1ccc(C(=O)N(Cc2cccs2)Cc2cccs2)c(O)c1	/	/	.	/	/	/	/
CC(=O)Nc1sc2c(c1-c1nccs1)CCNC2	/	/	.	/	/	/	/
O=c1c2cc(F)ccc2sn1-c1ccccc1	.	.	.	.	6.75µM	?	?
CCCCCC/C(C)=C1/SC(=S)NC1=O	.	.	.	.	.	/	/
COc1ccc(N2CCN(S(=O)(=O)CCNC(=O)c3ccc4c(c3)OCO4)CC2)cc1	.	.	.	.	.	/	/
O=C1N=c2ccccc2=C1c1sc(Nc2ccc(O)cc2)nc1O	-65	.	?	?	?	.	.
Cc1c(P(=S)(c2ccccc2)c2ccccc2)c2ccccc2n1CCCc1ccccc1	/	/	.	/	/	/	/
COc1ccc(C)cc1-n1nnnc1SCC(=O)NC(=O)NCc1ccco1	.	.	?	.	11µM	.	.
O=Cc1ccc(N2CCCC2)c([N+](=O)[O-])c1	.	.	.	.	.	/	/
COc1ccc(C2c3c(nc(C)[nH]c3=O)Oc3ccc4ccccc4c32)cc1OC (stereo unspecified)	/	/	.	/	/	/	/
Cc1ccc(S(=O)(=O)NCCNc2ccc([N+](=O)[O-])cc2)cc1	.	.	.	.	.	/	/
CN1C2CCC(C)(C)C1CC(OC(=O)C(O)(c1cccs1)c1cccs1)C2 (stereo unspecified)	.	/	/	/	/	/	/
O=[N+]([O-])c1c(Nc2ccc(O)cc2)cc(Cl)c2nonc12	.	.	?	.	?	7.57µM	?
NC(=O)c1sc2nc3c(c(-c4ccco4)c2c1N)CCC3	.	.	.	.	.	/	/
O=C(O)c1cc(O)c2c(c1)[C@H]([C@H]1c3cc(C(=O)O)cc(O)c3C(=O)c3c(O[C@@H]4O[C@H](CO)[C@@H](O)[C@H](O)[C@H]4O)cccc31)c1cccc(OC3O[C@H](CO)[C@@H](O)[C@H](O)[C@H]3O)c1C2=O (stereo partly specified)	-64	?	0.71µM	?	?	?	4.8µM
SMILES	PI4K2A block	Tb PGK inh	Pin1 inh	USP2a block	Tb PFK inh-1	TbPFK ATP	Tb PFK inh-2
CCC(C(=O)OCCN1CCOC(c2ccccc2)C1C)c1ccccc1 (stereo unspecified)	.	/	/	/	/	/	/
N#CC1(c2ccc(F)cc2)CCC(=O)CC1	.	/	/	/	/	/	/
NC(=O)NC1N=C([O][Al])NC1=O (stereo unspecified)	.	/	/	/	/	/	/
C=C(C)C(=O)Nc1cccc(C2=NOC3(C2)C[C@@H](C(N)=O)N(C(=O)/C(C)=C/C)C3)c1 (stereo partly specified)	.	?	/	.	3.4µM	0.19µM	0.17µM
COc1ccc(C)cc1NC(=O)c1ccc2c(SCC(=O)O)c3c(nc2c1)CCCC3	.	.	.	.	?	.	?
CCn1ccc(NS(=O)(=O)c2ccc(N)cc2)nc1=O	.	/	/	/	/	/	/
CN(C)c1cccc(S(=O)(=O)N2CCN(S(=O)(=O)c3ccc4c(c3)OCCO4)CC2)c1	/	/	.	/	/	/	/
